Reference: PubChem BioAssay AID687001 (Broad Institute, 2013)
Entries with a potency or affinity are not part of this list. Calls of active or inactive are those of the source.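 Rule for the calls: active = signal-lowering compounds whose fitted half-maximal concentration is at or below twice the top tested dose in every run; inconclusive = runs disagree, flat 30 to 70% inhibition, or poor curve fit; inactive = the rest.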

The compounds below were run against Protein S100-A4 (Homo sapiens) (UniProt P26447) (assay: S100A4-myosin IIA binding inhibitor potency, dose response, biochemical, fluorescence polarization, cherry-picked hits (AID 687001)). Settings: FP, S100A4/TAMRA-myosin IIA peptide binding; series mostly up to 11 µM.
Sequence of Protein S100-A4 (Homo sapiens) (P26447 whole entry, looked up): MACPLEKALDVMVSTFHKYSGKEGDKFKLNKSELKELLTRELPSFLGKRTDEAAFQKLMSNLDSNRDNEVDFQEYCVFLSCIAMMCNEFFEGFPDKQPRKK

| Compound | outcome |
| --- | --- |
| O=C(C[C@@H]1CC[C@@H](NC(=O)Cc2cccnc2)[C@H](CO)O1)Nc1ccc(-c2ccccc2)cc1 | inactive |
| O=C(C[C@@H]1CC[C@@H]2[C@H](COC[C@@H](O)CN2C(=O)c2ccc3c(c2)OCO3)O1)NCCN1CCCC1 | inactive |
| CN(C(=O)c1ccc(Br)o1)C1CCCCC1 | inactive |
| CCOc1ccc(/C=N/NC(=O)c2ccccc2C)cc1CN1CC2CC(C1)c1cccc(=O)n1C2 (centres undefined) | inactive |
| C[C@@H]1CN([C@H](C)CO)C(=O)CCCn2cc(nn2)CO[C@H]1CN(C)S(=O)(=O)c1ccc(Oc2ccccc2)nc1 | inactive |
| COC(=O)CCC(C)C1CCC2C3CCC4CC(O)CCC4(C)C3=CC(=O)C12C (centres undefined) | inactive |
| C[C@@H]1CN([C@@H](C)CO)C(=O)c2cc(NC(=O)c3ccncc3)ccc2O[C@@H]1CN(C)Cc1ccncc1 | inactive |
| Cc1ccc(-c2ccc(=O)n(Cc3ccc(F)cc3)n2)cc1 | inactive |
| COc1cccc(C2c3[nH]c4ccccc4c3C[C@H]3C(=O)N(C)CC(=O)N23)c1 (some centres undefined) | inactive |
| CC(=O)N1CCCCN2[C@@H](CO)[C@H](c3ccc(-c4cccc(C(=O)N(C)C)c4)cc3)[C@@H]2C1 | inactive |
| O=C(CCN1CCCCC1)N[C@H]1CC[C@@H](CCNS(=O)(=O)c2ccc(Cl)cc2)O[C@H]1CO | inactive |
| CCCCn1c(N)c(N(CC)C(=O)CSCc2ccc(C)cc2)c(=O)[nH]c1=O | inactive |
| C[C@@H]1CN([C@H](C)CO)C(=O)c2cc(NS(=O)(=O)c3ccc(F)cc3)ccc2O[C@@H](C)CCCCO[C@@H]1CN(C)C(=O)NC1CCCCC1 | inactive |
| Cc1ccc(OC(=O)N(C)C[C@@H]2OCc3cn(nn3)CCCC(=O)N([C@H](C)CO)C[C@H]2C)cc1 | inactive |
| O=C(CN(Cc1ccco1)C(=O)c1cccc(F)c1)Nc1ccccc1C(F)(F)F | inactive |
| Cc1[nH][nH]c(=O)c1C(c1cc(Br)ccc1O)c1c(C)[nH][nH]c1=O | inactive |
| CO[C@@H]1CC[C@H]2CCOc3c(C#N)cccc3C(=O)N(C)C[C@H](C)C(=O)N(C)C[C@H]1O2 | inactive |
| Cc1cc(Nc2cccc(F)c2)cc(=O)n1-c1cccc(F)c1 | inactive |
| CN(CC(=O)Nc1ccc(F)cc1)C(=O)CCc1nc2sc3c(c2c(=O)[nH]1)CCCC3 | inactive |
| C[C@@H]1CN([C@H](C)CO)C(=O)c2ccccc2-c2ccccc2CO[C@H]1CN(C)C(=O)Oc1ccccc1 | inactive |

| Compound | outcome |
| --- | --- |
| CC(C)NC(=O)Nc1ccc2c(c1)C(=O)N([C@@H](C)CO)C[C@H](C)[C@H](CN(C)C(=O)c1ccncc1)OCCCC[C@H](C)O2 | inactive |
| CO[C@@H]1CN(C)C(=O)c2ccc(NC(=O)c3ccc(F)cc3)cc2OC[C@H](C)N(C(=O)CC2CC2)C[C@H]1C | inactive |
| O=C(c1ccccc1F)N1CC(=O)N2[C@@H](CO)[C@H](c3ccc(C#Cc4ccccc4)cc3)[C@@H]2C1 | inactive |
| COCC(=O)N1CC2(CCN(Cc3ccccc3Cl)CC2)c2c([nH]c3cc(OC)ccc23)[C@H]1CO | inactive |
| C[C@@H]1CN([C@H](C)CO)C(=O)c2cc(-c3ccc(F)cc3)cnc2O[C@H]1CN(C)Cc1cncnc1 | inactive |
| O=C(/C=C/c1cccc(Cl)c1)NCCCN1CCOCC1 | inactive |
| COc1ccc2c(c1OC)C(=O)N1N=C(c3ccc(Cl)cc3)CC21 (centres undefined) | inactive |
| CC1CCN(C(=O)c2[nH]cnc2C(=O)N[C@@H](C)C(=O)OCc2ccccc2)CC1 | inactive |
| COc1ccc(NC(=O)Nc2ccc3c(c2)C(=O)N([C@H](C)CO)C[C@H](C)[C@H](CN(C)Cc2ccc(C(F)(F)F)cc2)OCCCC[C@H](C)O3)cc1 | inactive |
| COc1ccc(CCN2CC(C(=O)NCCN3CCNC3=O)CCC2=O)cc1 (centres undefined) | inactive |
| COc1ccccc1Nc1cc(C)nc(Nc2ccccc2OC)n1 | inactive |
| CC(NC(=O)c1ccccc1F)c1nnc(SCC(=O)Nc2nnc(C3CC3)s2)n1C (centres undefined) | inactive |
| S=C(NCCCc1cnc[nH]1)NCCCN(Cc1ccc(Cl)cc1)c1ccc(Br)cn1 | inactive |
| C[C@H]1CN([C@@H](C)CO)C(=O)c2cc(Br)cnc2O[C@H]1CN(C)C(=O)c1ccccc1F | inactive |
| O=C(CSc1n[nH]c(-c2ccc(Br)cc2)n1)NC1CCCC1 | inactive |
| CN1CCN(C(CNC(=O)C(=O)Nc2ccc3c(c2)OCO3)c2ccc(F)cc2)CC1 (centres undefined) | inactive |
| CCC(=O)N1CC(=O)N2[C@H](CO)[C@H](c3ccc(C#CC4CCCC4)cc3)[C@H]2C1 | inactive |
| Cc1cc2ccccc2n1CCNC(=O)Cc1cccc2ccccc12 | inactive |
| CCC(c1nc2ccccc2[nH]1)n1c(-c2cnccn2)nc2ccccc21 (centres undefined) | inactive |
